# Source: PubChem (National Center for Advancing Translational Sciences (NCATS))
# Shown are actives, neighbours in structure and some others; about 3.2% of the full set was active somewhere.
# mTORC1 inh = Acumen qHTS Assay for Inhibitors of the mTORC1 Signaling Pathway in MEF (Tsc2-/-, p53-/-) Cells: Sytravon; Tsc2-/- p53-/- MEF, phospho-rpS6 immunofluorescence/PI, 24 h; 0.78% of 44,000 active; AID 493208, 2011; Potency, µM (titrated, usually from 38.3 µM), inactives show at the highest dose activity change, negative = inhibition, usual class: inhibitors;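 further: plate controls were DMSO for no effect and rapamycin for full effect; nearly all actives have a fitted effect of over 50% in size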
#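 Readout is phospho-S6 Alexa 488 signal normalized to PI per well, reported as % active cells with thresholds set from rapamycin (7.5 nM) and DMSO controls. Cells: Tsc2-/-, p53-/- MEFs, 24 hrs compound at 37 C; PI cell number serves as viability.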
# PMP22 txn prim = Cell-based coincidence reporter assay to measure PMP22 gene transcription in S16 Pmp22-F2sN cells - Primary screen; S16 Pmp22-F2sN Schwann cells, FLuc/NLuc coincidence luminescence, 24 h; Potency, µM (highest dose often 57.5 µM), without a hit: top-dose activity change, negative = inhibition, usual class: inhibitors; 2% of 43,000 active; active means clear falling dose curves in both reporters; inconclusive means both reporters move, but less clearly or upward; inactive means either reporter flat; the % is the NLuc reporter signal
#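 Reporter cells (S16 Pmp22-F2sN, 500–1,000 per well) exposed to compounds for 24 h, 37C, 5% CO2; lysis with FLuc read after 10 min, then Stop&Glo and NLuc read after 10 min.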
# p53null 39C tox = qHTS Screen for Compounds that Selectively Target Cancer Cells with p53 Mutations: Cytotoxicity of p53 Null Cells at the Nonpermissive Temperature; AID 904, 2007; 0.97% of 55,000 active; H1299 p53-null (neo) cells, 39C, ATPlite viability, 24 h; Potency, µM (top dose mostly 46.1 µM), inactives show at the top dose activity, negative = cell killing, most hits filed as cytotoxic;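 further: 0% = DMSO only and -100% = full killing by 100 µM tamoxifen; nearly all actives have a fitted effect of over 50% in size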
#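 H1299 lung cancer cells, p53-null (H1299-neo) or expressing p53 A138V (H1299-p53A138V), were plated overnight at 37C, then exposed to compounds at up to 46 uM for 24 hr at 39C. Viability was read by ATP-based luminescence.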
# p53null 32C kill = qHTS Screen for Compounds that Selectively Target Cancer Cells with p53 Mutations: Cytotoxicity of p53 Null Cells at the Permissive Temperature | H1299-neo p53 null cells, ATP luminescence, 24 h, 32C | Potency, µM (highest dose often 46.1 µM), for the others: at the top dose activity change, negative = cytotoxicity, actives largely listed as cytotoxic | 0.62% of 55,000 active | AID 903, 2007;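 further: 0% = DMSO only and -100% = full killing by 100 µM tamoxifen; nearly all actives have a fitted effect of over 55% in size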
#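 Overnight 37C seeding (600 cells/well) of H1299-neo preceded a 24 hr, 32C exposure to compounds up to 46 uM. ATP levels, read by luminescence after 20 min at RT, indicated surviving cells.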
# S16 F2sN tox = Cell viability qHTS assay in S16 Pmp22-F2sN cells | Potency, µM (highest dose often 57.5 µM), for inactives: at the highest dose activity change, negative = cytotoxicity, usual class: cytotoxic | S16 Pmp22-F2sN Schwann cells viability, CellTiter-Glo, 24 h | 0.48% of 43,000 active; further: nearly all actives have a fitted effect of over 65% in size
#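 S16 Pmp22-F2sN Schwann cells (500-1,000/well) in phenol-red-free DMEM with 10% FBS received 23 nL compound by pin tool for 24 h at 37 °C. Viability was then read as CellTiter-Glo luminescence after 15 min at room temperature.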
# The depositor's hits bear a star; ? = inconclusive; . = not tested or not shown. Unless noted, the call rests on the fitted dose curve; in most records, active means well fitted curve in the direction sought with a large enough effect; inconclusive means small, poorly fitted or top-dose-only effect, or another doubt; inactive means no such curve, though single readings can be large; an effect the other way counts as inactive or inconclusive. Unless noted, on the % scale 0 is the no-effect control and ±100 the full control effect; potency means the concentration at half of the fitted maximal effect.
SMILES,mTORC1 inh,PMP22 txn prim,p53null 39C tox,p53null 32C kill,S16 F2sN tox
COc1cc2cc(CNc3ccc(C)cc3)c(=O)n(CC(=O)Nc3ccc(F)cc3F)c2cc1OC,5.21µM*,-48.8%,-15.7%,-1.1%,-1.5%
Cc1nn2c(=O)cc(COC(=O)c3cccc(NC(=O)c4ccc(C(C)(C)C)cc4)c3)nc2s1,0.0%,-8.0%,1.26µM*,3.16µM*,7.9%
Cc1ccccc1C(=O)Nc1cccc(NC(=O)c2ccc(C(C)(C)C)cc2)c1,8.5%,?,?,12.6µM*,-21.6%
COc1cc(/C=C(\C#N)c2nc3ccc(C)cc3[nH]2)ccc1OCc1ccc(C)cc1,?,?,12.6µM*,?,?
CCc1ccc(NC(=O)Nc2ccccc2OCc2cc(=O)n3ccccc3n2)cc1,3.1%,?,2µM*,?,0.2%
Cc1cn2c(=O)cc(COC(=O)c3cccc(NC(=O)c4ccc(C(C)(C)C)cc4)c3)nc2s1,8.0%,2.5%,0.794µM*,2.51µM*,8.9%
CCOc1ccc(/C=C/c2nc3ccccc3n2S(=O)(=O)c2cccc(Cl)c2)cc1,-1.0%,?,6.31µM*,12.6µM*,?
Cc1ccc(C)c(N2CCN(CCCNC(=O)C3COc4ccccc4C3)CC2)c1 (configuration not stated),11.7µM*,?,7.8%,8.9%,?
Cc1ccc(NC2=CC(=O)C(=O)c3ccccc32)cc1,.,.,3.55µM*,3.98µM*,.
Cc1cccc(CCNC(=O)c2ccc3c(c2)nc2n3CCCCC2)c1,1.3%,0.7%,10µM*,10µM*,-2.7%
CCN1CCN(CCCNC(=O)Cn2c(-c3cccs3)cc3ccccc32)CC1,-9.6%,?,-1.5%,5.2%,?
Cc1oc2ccc(O)c(CN3CCCC(C)C3)c2c1C(=O)Nc1ccccc1 (configuration not stated),14.7µM*,-19.0%,-14.6%,-2.6%,-3.5%
COc1ccc(OC)c(S(=O)(=O)NCc2ccc3c(c2)CCN3C(=O)c2cccc(C)c2)c1,-15.5%,?,-12.9%,-2.8%,?
O=C(NCCc1nc2ccccc2n1Cc1ccc(Cl)cc1Cl)c1ccco1,20.7µM*,?,?,0.5%,5.2%
O=C(c1ccc2c(c1)N(Cc1cccc(Cl)c1)C(=O)c1ccccc1S2=O)N1CCN(c2cccc(C(F)(F)F)c2)CC1 (configuration not stated),-1.5%,10.8µM*,13.9%,11.0%,?
COc1ccccc1CCNC(=O)C1(c2cccs2)CCOCC1,-4.7%,11.7%,11.6%,-1.5%,14.8%
CC(=O)Nc1ccc(NC(=O)CN(C)S(=O)(=O)c2ccc3c(c2)CCCC(=O)N3)cc1,6.2%,9.4%,-13.8%,5.4%,-17.0%
Cc1cccc(N2CCN(C(=O)c3ccc4c(c3)c(C)c(C)n4C)CC2)c1C,-3.9%,-17.5%,-13.6%,-1.6%,0.0%
CC1CCCN(C(=O)CSc2c3c(nc4cc(Cl)ccc24)CCCC3)C1 (configuration not stated),?,?,15.8µM*,3.0%,4.7%
O=C(CCCc1ccccc1)c1ccc2c(c1)OCCO2,.,.,12.6µM*,10µM*,.
CS(=O)(=O)c1ncc(Cl)c(C(=O)N(Cc2ccc(Cl)cc2)Cc2ccco2)n1,1.85µM*,?,?,?,4.47µM*
N#C/C(=C\c1ccc(Sc2ccc(Cl)cc2)o1)c1nc2ccccc2[nH]1,.,.,.,-14.1%,.
CCOc1cccc(CNc2ccc(O)cc2)c1OCc1ccccc1Cl,-9.3%,?,?,0.4%,?
Cc1c(Cl)cccc1Nc1nn2c(=O)c3ccc(C(=O)N(C)Cc4ccccc4)cc3nc2s1,0.1%,-24.7%,-0.6%,-6.4%,1.2%
CCc1ccc(CNC(=O)c2ccc3c(Cl)c4c(nc3c2)CCCC4)cc1,-8.1%,?,?,-1.5%,?
SMILES,mTORC1 inh,PMP22 txn prim,p53null 39C tox,p53null 32C kill,S16 F2sN tox
CC1=C(C(N)=O)C(c2cccc(Br)c2)n2nc(SCc3ccccc3Cl)nc2N1 (configuration not stated),-1.1%,-12.6%,-0.2%,2.1%,-7.9%
Cc1ccc(C2=CC(c3ccccc3C)n3c(nc4ccccc43)N2)cc1 (configuration not stated),-7.0%,?,?,1.26µM*,?
CS(=O)(=O)N(CC(=O)NCCc1ccccc1)c1cc(C(F)(F)F)ccc1Cl,6.56µM*,16.1%,11.5%,-5.1%,-2.0%
Fc1ccc(Nc2nc(Nc3ccc(F)cc3)nc(N3CCOCC3)n2)cc1,2.07µM*,-20.1%,-7.0%,-6.6%,4.1%
COc1cccc(CNc2ncnc3onc(C)c23)c1,-2.7%,?,5.6%,3.1%,-13.0%
CCC(=O)Oc1ccc(/C=C(\C#N)c2nc3ccccc3[nH]2)cc1OC,16.2%,?,?,-13.0%,0.0%
Cc1cc([N+](=O)[O-])ccc1NC(c1nnc(-c2ccccc2)o1)c1ccccc1F (configuration not stated),-11.6%,2.4%,-10.0%,5.0%,4.9%
CN(c1ccccc1)S(=O)(=O)c1ccc(NC(=O)c2nc(S(C)(=O)=O)ncc2Cl)cc1,1.17µM*,2.12µM*,?,22.4µM*,4.47µM*
CCOc1ccc(C2C=C(c3cccc(OC)c3)Nc3nnnn32)cc1 (configuration not stated),-9.5%,-2.0%,?,-7.9%,9.9%
Cc1ccc(NS(=O)(=O)c2ccc3nc(-c4ccccc4)[nH]c3c2)c(Br)c1,-20.2%,-4.0%,-20.9%,-5.7%,-3.7%
COc1ccc(C(=O)Nc2ccc(S(=O)(=O)N(Cc3ccccc3)c3ccccc3)cc2)cc1,-5.6%,-19.8%,-5.8%,13.1%,-4.3%
Cc1c(Cl)cccc1NC(=O)Cn1cc(C(=O)C2CCCCC2)c2ccccc21,-22.8%,10µM*,?,13.7%,?
